Screening results: PubChem BioAssay, The Scripps Research Institute Molecular Screening Center
TEAD-YAP inh – TEAD-YAP interaction inhibition, primary screen, TEAD-YAP interaction inhibitor project, luminescence, HEK-TIYL cells. inhibition, % at 9.12 µM. 640,000 tested, 1.4% active. TEAD-Gal4/YAP UAS-luciferase luminescence; in the data active = inhibition above about 32%;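 note: 0% = median of test compound wells and 100% = reference inhibitor wells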
FBW7 act – FBW7 E3 ligase activators, primary screen, biochemical, AlphaScreen, human | F-box/WD repeat-containing protein 7 (Homo sapiens), Q969H0 | AlphaScreen FBW7–phospho-cyclin E peptide binding, activator screen | normalized activity (activation), % at 26.1 µM | 650,000 tested, 0.13% active | AID 1259310, 2017; in the data active = normalized activity above about 1.9%;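 note: purified mutant Fbw7 with reduced substrate affinity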
MITF primary – MITF inhibitors, primary screen, biochemical, AlphaScreen, human | AlphaScreen MITF homodimerization, bead proximity signal | inhibition, % at 2.6 µM | 650,000 tested, 0.91% active; in the data active = inhibition above about 50%;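 note: 0% = vehicle wells with protein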
Target sequence (O75030 whole entry, looked up): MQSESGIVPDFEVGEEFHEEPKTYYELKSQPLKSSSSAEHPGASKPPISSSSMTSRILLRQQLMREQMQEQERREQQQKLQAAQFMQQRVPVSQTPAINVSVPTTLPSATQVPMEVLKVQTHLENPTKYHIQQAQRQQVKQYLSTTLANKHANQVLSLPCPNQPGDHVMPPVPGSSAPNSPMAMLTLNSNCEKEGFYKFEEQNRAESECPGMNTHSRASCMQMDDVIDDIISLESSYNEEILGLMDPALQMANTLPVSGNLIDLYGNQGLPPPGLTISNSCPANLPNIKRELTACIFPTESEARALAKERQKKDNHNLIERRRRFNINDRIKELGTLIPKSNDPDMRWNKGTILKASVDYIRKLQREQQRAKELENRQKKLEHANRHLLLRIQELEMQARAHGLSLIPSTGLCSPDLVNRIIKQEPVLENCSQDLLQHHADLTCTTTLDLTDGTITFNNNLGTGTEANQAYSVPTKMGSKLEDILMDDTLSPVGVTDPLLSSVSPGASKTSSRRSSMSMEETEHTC
GPR151 activ – activators of human GPR151, primary screen, cell-based, PathHunter beta-arrestin, luminescence | 650,000 tested, 1% active | activation, % at 11.2 µM | PathHunter beta-arrestin GPR151 cells | G-protein coupled receptor 151 (Homo sapiens), Q8TDV0 | AID 1508602, 2020; in the data active = activation above about 4.9%;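 note: 0% = median of compound wells and 100% = cells with positive control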
The depositor's hits bear a star; . = no result given. Sampled rows, rich in hits. Any-hit rate of the full collection: about 3.4%.

SMILES	TEAD-YAP inh	FBW7 act	MITF primary	GPR151 activ
CCCN(CCC)C(=S)Nc1ccccc1Br	6	0	4	-2
Cn1nnnc1SCC1=C(C(=O)O)N2C(=O)C(N)C2SC1 (centres undefined)	3	0	37	-1
C=CCNC(=S)N/N=C(\C)c1ccccn1	89*	-1	60*	-3
Oc1cccc(-c2nc3ccccc3[nH]2)c1	47*	0	-2	-6
N#CC1(C(=O)Nc2ccc([N+](=O)[O-])cc2)CC2c3ccccc3C1c1ccccc12 (centres undefined)	26	0	30	-1
C(=N\Nc1nn[nH]n1)/c1ccc(N2CCOCC2)cc1	-5	0	58*	0
CCCNc1nc(Nc2cc(OC)c(OC)c(OC)c2)nc2c1ncn2CCN1CCCC1=O	9	0	12	2
CC(=O)c1ccc(NC(=O)CN2CCN(c3nc4ccccc4n3CC(C)C)CC2)cc1	-2	0	-5	3
O=c1c(Nc2ccc(Cl)cc2)c(-c2ccccc2)c1=O	-2	0	9	0
COc1ccc(N2CCN(CC(O)COC(C)(C)C)CC2)cc1 (centres undefined)	-6	0	46	0
N#Cc1cc2cc3c(cc2nc1SCC(=O)NCc1ccc2c(c1)OCO2)OCCO3	50*	0	18	0
COc1ccc(C2(CN(C(C)=O)C(=O)c3ccc([N+](=O)[O-])cc3)CCCC2)cc1OC	3	0	16	0
COc1cccc(NC(=O)CSc2cn(CC(=O)N3CCOCC3)c3ccccc23)c1	2	1	0	0
COCCCNC(=O)c1ccc2c(c1)N=C(C)c1ccccc1S2	63*	0	5	0
Cc1ccccc1-c1nc2c(=O)n(C)c(=O)nc-2n(C)n1	91*	0	3	-2
O=C1CC(N2CCN(c3ccc4c(c3)OCO4)CC2)C(=O)N1c1ccc(Br)cc1 (centres undefined)	-11	0	6	0
Cc1ccc(C(C)C)c(OCCN=Cc2c(O)n(C)c(=O)n(C)c2=O)c1	33*	0	1	-1
Cc1cc(=O)c2cc([N+](=O)[O-])ccc2[nH]1	6	0	-1	-1
NS(=O)(=O)c1ccc(N=Cc2c(O)n(Cc3ccco3)c(=O)[nH]c2=O)cc1	8	-1	79*	1
Cc1ccc(CCN2C(=O)C3C(C(=O)Nc4ccc(C)c(Cl)c4)C4C=CC3(O4)C2C(=O)NC2CCCC(C)C2C)cc1 (centres undefined)	5	0	-12	0
CC12CCC(C(=O)Nc3ccc(Cl)c(Cl)c3)(CC1=O)C2(C)C (centres undefined)	8	0	2	2
C=CCNC(=O)c1onc(C)c1Cl	-5	0	9	0
Cc1ccc(NC(=O)c2n[nH]c3ccccc23)cc1	45*	0	15	-7
Cc1cccc(N(CC(=O)Nc2cccc(F)c2)S(C)(=O)=O)c1C	8	0	-4	1
COc1ccc(C)cc1N(CC(=O)N1CCC(Cc2ccccc2)CC1)S(C)(=O)=O	8	0	-3	0
SMILES	TEAD-YAP inh	FBW7 act	MITF primary	GPR151 activ
COc1ccc(NC(=S)Nc2ccccn2)cc1	-71	0	-7	0
CCN(CC)CCn1c2ccccc2n2cc(-c3ccc(Cl)c(Cl)c3)nc12	9	6.2*	-4	-1
N#Cc1ccsc1NC(=O)c1ccc2c(c1)CCCC2	43*	0	3	-6
COc1cc(C2Nc3ccccc3NC3=C2C(=O)CC(c2ccccc2Cl)C3)cc(Br)c1O (centres undefined)	43*	0	4	0
CCOC(=O)C1=C(C)N=c2s/c(=C\c3ccc(OCc4ccc(Cl)cc4)c(OCC)c3)c(=O)n2C1c1ccc(Cl)cc1 (centres undefined)	1	0	4	1
O=C(O)C1Nc2c(O)cc(Cl)c([N+](=O)[O-])c2C2C=CCC12 (centres undefined)	-6	0	108*	-1
CCOc1ccc(S(=O)(=O)Nc2ccccc2CC)cc1	16	0	11	2
COc1ccc(/C=C/C(=O)Nc2ccccc2F)cc1	80*	0	10	-11
CCOC(=O)N1CCc2c(sc(NC(=O)c3cccs3)c2C(=O)Nc2ccc(Oc3ccccc3)cc2)C1	3	0	7	0
COC(=O)c1ccc(C=Nc2ccc3c(c2)OCCO3)cc1	62*	0	-8	-1
CCOC(=O)N1CCC(N2CCC3(CC2)CC3C(=O)Nc2cc(C)cc(C)c2)CC1 (centres undefined)	-10	0	2	1
CCN(CC)C(=O)c1ccc2nc(NC(=O)c3ccc(N)cc3)sc2c1	80*	0	9	-1
Cc1ccc(-c2nnn(CC(=O)Nc3ccc(C(=O)N4CCCC4)cc3)n2)cc1	-10	0	-10	1
NCCOc1cc(-c2cn[nH]c2)ccc1NC(=O)C1COc2ccccc2C1 (centres undefined)	41*	0	13	-1
O=C(N/N=C/c1c[nH]c2ccccc12)/C(=C/c1ccccc1O)NC(=O)c1ccccc1	86*	0	20	-8
COC(=O)c1ccc(C)c(NC(=O)Nc2ccc(OC)cc2OC)c1	12	0	2	0
Cc1ccc(N=C(NN)c2ccc3ccccc3n2)cc1	92*	0	37	-1
Cc1ccnc(NC(c2ccc(O)cc2)c2ccc3cccnc3c2O)c1 (centres undefined)	-5	-1	27	0
Cc1ccc(-n2nc3ccc(N)cc3n2)cc1Cl	-20	0	-5	-1
CCOC(=O)c1sc2nc(SCc3cc(C(C)=O)ccc3OC)n(CCc3ccc(Cl)cc3)c(=O)c2c1C	-10	0	1	1
CC(Nc1nc2c(s1)CCCC2)c1ccccc1 (centres undefined)	-18	0	-4	1
CC(C)n1cnc2c(Nc3ccccc3)nc(NC3CCC(O)CC3)nc21 (centres undefined)	68*	0	3	-8
CCN(C(=O)COc1cc(C)cc(C)c1)c1ccccc1	-9	0	-10	0
COc1ccccc1NC(=O)CSc1nc2cc3c(cc2cc1C#N)OCCO3	62*	1	23	-1
Cc1cccnc1NC(c1ccc([N+](=O)[O-])cc1)c1ccc2cccnc2c1O (centres undefined)	70*	-2	48	-1
SMILES	TEAD-YAP inh	FBW7 act	MITF primary	GPR151 activ
N/C(=N\OC(=O)c1ccccc1Br)c1ccc(Cl)cc1	-54	0	6	0
COc1ccc(C(=O)N2CCNC(=O)C2CC(=O)Nc2cccc(Cl)c2Cl)cc1 (centres undefined)	-3	0	11	0
C/C(=N/Nc1ccc([N+](=O)[O-])cc1[N+](=O)[O-])c1ccccc1O	14	0	23	1
CCc1cc(=O)[nH]c(-n2nc(C)cc2NC(=O)CC2CCCC2)n1	58*	0	32	-2
Nc1ccnc(NCc2ccccc2)c1	32*	0	-6	0
O=C(c1cc(Cc2ccc(F)cc2)no1)N1CCN(C(=O)c2cccs2)CC1	-38	0	7	1
